Screening data: PubChem BioAssay, Broad Institute
The entries come from a sample that favours hits as a whole.
miR-122 inh – miR-122 sensor activation. Huh7 psiCHECK-miR122 Renilla luciferase sensor, 48 h. activation, % at 12.5 µM. 340,000 compounds, 0.14% hits;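 active means mean activation of 30% or more, with every replicate also reaching 30%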;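 further: 0% = median of neutral control wells and 100% = median of positive control wells; higher luciferase signal means stronger suppression of miR-122 activity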
The depositor's hits bear a star.

For CO[C@H]1CN(C)C(=O)c2cc(NC(=O)c3ccc(F)cc3)ccc2OC[C@@H](C)N(C)C[C@@H]1C the results were miR-122 inh -1.
For COc1cccc(C(=O)Nc2ccc3c(c2)C(=O)N(C)[C@@H]2CC[C@@H](CC(=O)NCc4ccc(F)cc4)O[C@@H]2CO3)c1 the results were miR-122 inh 37*.
`C[C@H]1CN([C@@H](C)CO)C(=O)c2cc(C#Cc3ccccc3F)cnc2O[C@H]1CN(C)C(=O)Cc1ccncc1` gave miR-122 inh 0.
`CCCC#Cc1ccc2c(c1)O[C@H](CN(C)C(=O)c1ccncc1)[C@H](C)CN([C@@H](C)CO)S2(=O)=O` gave miR-122 inh 31*.
C/C=C/c1ccc([C@@H]2[C@@H](CN(C(=O)COC)C(C)C)N(C(C)=O)[C@H]2CO)cc1 was read as miR-122 inh 50*.
C[C@@H]1CN([C@H](C)CO)C(=O)c2cc(-c3cccc(C(=O)N(C)C)c3)cnc2O[C@@H]1CN(C)CC1CC1 was read as miR-122 inh 1.
`CCC(=O)N(C)C[C@H]1Oc2ncc(C#CC3(O)CCCC3)cc2C(=O)N([C@@H](C)CO)C[C@H]1C` gave miR-122 inh 0.
`COc1ccc(S(=O)(=O)N(C)C[C@H]2Oc3ccc(NC(=O)Nc4ccc(C(F)(F)F)cc4)cc3C(=O)N([C@H](C)CO)C[C@H]2C)cc1` gave miR-122 inh -136.
Screening COc1cccc(NC(=O)N(C)C[C@H]2Oc3cc(C#Cc4ccncc4)ccc3S(=O)(=O)N([C@@H](C)CO)C[C@@H]2C)c1 returned miR-122 inh -39.
`COc1cccc(C#Cc2ccc3c(c2)O[C@@H](CN(C)C(=O)c2ccccn2)[C@@H](C)CN([C@@H](C)CO)S3(=O)=O)c1` gave miR-122 inh 5.
For COc1cc(-c2nnc3sc(C4CCCCC4)nn23)cc(OC)c1OC the results were miR-122 inh 32*.
`CN1C(=O)c2cc(NC(=O)NCc3ccccc3)ccc2OC[C@@H]2O[C@@H](CC(=O)NCC3CCCCC3)CC[C@@H]21` gave miR-122 inh -120.
For CC(C)C#Cc1ccc2c(c1)O[C@H](CN(C)C(=O)CN(C)C)[C@@H](C)CN([C@@H](C)CO)S2(=O)=O the results were miR-122 inh -12.
`C[C@@H]1CN([C@H](C)CO)C(=O)c2cc(C#Cc3ccccc3F)cnc2O[C@@H]1CN(C)S(=O)(=O)c1ccccc1` gave miR-122 inh 3.
`COCC#Cc1cnc2c(c1)C(=O)N([C@H](C)CO)C[C@H](C)[C@@H](CN(C)C(=O)Cc1ccccc1)O2` gave miR-122 inh -6.
Screening CCC(=O)Nc1ccc2c(c1)OC[C@@H](C)N(C(=O)c1ccccc1F)C[C@H](C)[C@@H](OC)CN(C)C2=O returned miR-122 inh -3.
COc1ccccc1-c1ccc2c(c1)O[C@@H](CN(C)S(=O)(=O)c1ccccc1)[C@@H](C)CN([C@@H](C)CO)S2(=O)=O was read as miR-122 inh 1.
Screening C/C=C/c1cnc2c(c1)C(=O)N([C@@H](C)CO)C[C@@H](C)[C@@H](CN(C)C(=O)Cc1cccnc1)O2 returned miR-122 inh -5.
`CCCNC(=O)N(C)C[C@H]1Oc2cc(C#CC(C)C)ccc2S(=O)(=O)N([C@H](C)CO)C[C@@H]1C` gave miR-122 inh -44.
`Cc1ccc(OCC(O)Cn2c(=N)n(Cc3ccccc3)c3ccccc32)cc1` (stereo not drawn) gave miR-122 inh 90*.
`Cc1ccc(S(=O)(=O)N(C)C[C@@H]2Oc3cc(-c4cccc(F)c4)ccc3S(=O)(=O)N([C@@H](C)CO)C[C@H]2C)cc1` gave miR-122 inh 9.
Screening CCN(C[C@@H]1[C@@H](c2ccccc2)[C@@H](CO)N1C(=O)COC)S(C)(=O)=O returned miR-122 inh -92.
Screening COCC(=O)N(C)C[C@H]1Oc2cc(-c3ccccc3)ccc2S(=O)(=O)N([C@H](C)CO)C[C@H]1C returned miR-122 inh 8.
For COc1ccc(C(C)(C)C)cc1NS(=O)(=O)c1cccc2cccnc12 the results were miR-122 inh -117.
For O=C(Nc1ccccc1)N1C[C@H]2[C@@H](c3ccccc31)[C@@H](CO)N2C(=O)c1ccccn1 the results were miR-122 inh -132.
`C[C@H](O)C#Cc1ccc2c(c1)O[C@@H](CN(C)Cc1cccnc1)[C@@H](C)CN([C@@H](C)CO)S2(=O)=O` gave miR-122 inh -2.
For COc1cccc(-c2cnc3c(c2)C(=O)N([C@@H](C)CO)C[C@H](C)[C@H](CN(C)C(=O)CC2CC2)O3)c1 the results were miR-122 inh 4.
`COc1cccc(CNC(=O)C[C@H]2CC[C@@H]3[C@@H](COc4ccc(NC(C)=O)cc4C(=O)N3C)O2)c1` gave miR-122 inh 53*.
`C[C@H](CO)N1C[C@H](C)[C@@H](CN(C)S(C)(=O)=O)Oc2cc(C#Cc3ccccc3)ccc2S1(=O)=O` gave miR-122 inh -130.
O=C(CCCCCN1C(=O)c2ccccc2C1=O)NCc1ccccn1 was read as miR-122 inh 35*.
For C[C@@H]1CN([C@H](C)CO)C(=O)c2cc(-c3ccc(F)cc3)cnc2O[C@@H]1CN(C)CC1CCOCC1 the results were miR-122 inh 5.
Screening CCCNC(=O)NC[C@@H]1[C@@H](c2ccc(C3=CCCC3)cc2)[C@@H](CO)N1C(=O)CC returned miR-122 inh -143.
C[C@@H]1CN([C@@H](C)CO)C(=O)c2cc(C#Cc3cccnc3)cnc2O[C@H]1CN(C)S(C)(=O)=O was read as miR-122 inh -7.
Screening COc1cccc(NC(=O)N(C)C[C@@H]2Oc3ncc(C#Cc4ccccc4)cc3C(=O)N([C@@H](C)CO)C[C@@H]2C)c1 returned miR-122 inh -2.
Screening COc1ccc(N2CCc3c(C)nc4c(OC)cc(OC)cc4c32)c(OC)c1 returned miR-122 inh 47*.
`C[C@H](CO)N1C[C@H](C)[C@@H](CN(C)CC2CCOCC2)Oc2ncc(C#CCC3CCCC3)cc2C1=O` gave miR-122 inh 0.
Screening O=C(COC(=O)Cc1ccc(S(=O)(=O)N2CCOCC2)s1)Nc1ccc2c(c1)OCO2 returned miR-122 inh 31*.
C[C@@H]1CN([C@@H](C)CO)C(=O)c2cc(-c3cccc(F)c3)cnc2O[C@H]1CN(C)S(C)(=O)=O was read as miR-122 inh -3.
CCCN1C[C@H](C)[C@H](OC)CN(C)C(=O)c2ccc(NS(C)(=O)=O)cc2OC[C@@H]1C was read as miR-122 inh 0.
`C[C@@H]1CN([C@@H](C)CO)C(=O)c2cc(-c3ccccc3F)cnc2O[C@H]1CN(C)C(=O)NC1CCCCC1` gave miR-122 inh 0.
C[C@@H]1CN([C@H](C)CO)S(=O)(=O)c2ccc(C#CC(C)(C)O)cc2O[C@H]1CN(C)C(=O)C1CCC1 was read as miR-122 inh 3.
